# In the supplement of paper PMC10515830:
# Where a name gives a salt, the structure may show the parent alone.
# Tests used:
# Conditions in all cases: 10 µM; exposure time 6 h
# [1] = system: Danio rerio larvae (5 dpf); assay: difference in excitability vs DMSO (percentage points); higher = more excitable than DMSO
# How it was run: (§1)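 Wild-type zebrafish larvae at 5 dpf were kept in 96-well plates and exposed for 6 h to 100 µL egg water holding library compound at a final concentration of 10 µM. From 3 h into exposure, the plates were held at 28.5 ℃ and photographed every 6 s through a 3-h programme of moving lines and 100 ms, 400Hz tones. Each behaviour was scored by Z-LaP Tracker, a DeepLabCut model, and averaged over 48 larvae per compound. Every value gives the compound mean minus the vehicle control mean, in percentage points.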
# [2] = system: Danio rerio larvae (5 dpf); assay: difference in startle response vs DMSO (percentage points); higher = stronger startle than DMSO
# How it was run: as §1
# [3] = system: Danio rerio larvae (5 dpf); assay: difference in activity during first hour vs DMSO (percentage points); higher = more activity than DMSO
# How it was run: as §1
# [4] = system: Danio rerio larvae (5 dpf); assay: difference in habituation to acoustic stimuli vs DMSO (percentage points); higher = more habituation than DMSO
# How it was run: as §1
# [5] = system: Danio rerio larvae (5 dpf); assay: difference in combined optomotor response to red, green and blue moving lines vs DMSO (percentage points); higher = stronger optomotor response than DMSO
# How it was run: as §1
SMILES,difference in excitability [1],difference in startle response [2],difference in activity during first hour [3],difference in habituation to acoustic stimuli [4],difference [5]
"CC(O)C(O)[C@H]1CNc2nc(N)[nH]c(=O)c2N1 (stereo partly drawn) [(6R)-5,6,7,8-tetrahydro-L-Biopterin (hydrochloride)]",0.358,-1.51,-0.551,1.85,6.59
CC(C)CCCCC(=O)N[C@@H](CCNCS(=O)(=O)O)C(=O)N[C@H](C(=O)N[C@@H](CCNCS(=O)(=O)O)C(=O)N[C@H]1CCNC(=O)[C@H]([C@@H](C)O)NC(=O)[C@H](CCNCS(=O)(=O)O)NC(=O)[C@H](CCNCS(=O)(=O)O)NC(=O)[C@H](CC(C)C)NC(=O)[C@@H](CC(C)C)NC(=O)[C@H](CCNCS(=O)(=O)O)NC1=O)[C@@H](C)O.CC[C@@H](C)CCCCC(=O)N[C@@H](CCNCS(=O)(=O)O)C(=O)N[C@H](C(=O)N[C@@H](CCNCS(=O)(=O)O)C(=O)N[C@H]1CCNC(=O)[C@H]([C@@H](C)O)NC(=O)[C@H](CCNCS(=O)(=O)O)NC(=O)[C@H](CCNCS(=O)(=O)O)NC(=O)[C@H](CC(C)C)NC(=O)[C@@H](CC(C)C)NC(=O)[C@H](CCNCS(=O)(=O)O)NC1=O)[C@@H](C)O [Colistin Methanesulfonate (sodium salt)],20.4,-4.76,4.65,0.808,-2.32
CN1CCN2c3ncccc3Cc3ccccc3C2C1 (stereo not given) [Mirtazapine],-3.43,3.21,17.5,-1.46,-7.5
O=C(O)C1(C(=O)O)CCC1.[NH2-].[NH2-].[Pt+2] [Carboplatin],-3.06,-1.15,-11.9,0.48,-2.73
CN(C)C/C=C/C(=O)Nc1cc2c(Nc3ccc(F)c(Cl)c3)ncnc2cc1O[C@H]1CCOC1 [Afatinib (maleate)],20.1,-1.05,-11.3,5.63,8.09
CN(C)C(=O)C(CCN1CCC(O)(c2ccc(Cl)cc2)CC1)(c1ccccc1)c1ccccc1 [Loperamide (hydrochloride)],20.6,4.43,29.3,-9.2,-2.52
NCCNCCNCCN [Trientine (hydrochloride)],15.9,-0.163,13,-1.81,-9.36
CC(C)C[C@H](NC(=O)[C@H](CCc1ccccc1)NC(=O)CN1CCOCC1)C(=O)N[C@@H](Cc1ccccc1)C(=O)N[C@@H](CC(C)C)C(=O)[C@@]1(C)CO1 [Carfilzomib],5.53,-0.402,4.53,2.38,4.24
C=C[C@]1(C)C[C@@H](OC(=O)CS[C@@H]2C[C@H]3CC[C@@H](C2)N3C)[C@]2(C)[C@H](C)CC[C@]3(CCC(=O)[C@H]32)[C@@H](C)[C@@H]1O [Retapamulin],25.1,5.21,-2.58,1.86,5.67
CNCc1ccc(-c2[nH]c3cc(F)cc4c3c2CCNC4=O)cc1 [Rucaparib],15.9,5.43,-11,15.7,11
CCCc1nc(C(C)(C)O)c(C(=O)OCc2oc(=O)oc2C)n1Cc1ccc(-c2ccccc2-c2nnn[nH]2)cc1 [Olmesartan Medoxomil],-0.702,-2.51,0.837,-4.7,0.0218
CCOCCn1c(N2CCCN(C)CC2)nc2ccccc21 [Emedastine (fumarate)],5.25,8.02,5.05,0.658,-3.97
COC(=O)C1=C(C)NC(C)=C(C(=O)OCC(C)C)C1c1ccccc1[N+](=O)[O-] (stereo not given) [Nisoldipine],7.56,-9.87,0.119,-9.06,-16.9
COc1cc(NC(C)CCCN)c2ncccc2c1 (stereo not given) [Primaquine (phosphate)],23.1,-5.2,2.45,-4.94,-0.724
CCCCCOc1ccc(-c2ccc(-c3ccc(C(=O)N[C@H]4C[C@@H](O)[C@@H](O)NC(=O)[C@@H]5[C@@H](O)[C@@H](C)CN5C(=O)[C@H]([C@@H](C)O)NC(=O)[C@H]([C@H](O)[C@@H](O)c5ccc(O)cc5)NC(=O)[C@@H]5C[C@@H](O)CN5C(=O)[C@H]([C@@H](C)O)NC4=O)cc3)cc2)cc1 [Anidulafungin],9.87,-9.61,-17.6,-10.4,-18.1
CCOc1cc(CC(=O)N[C@@H](CC(C)C)c2ccccc2N2CCCCC2)ccc1C(=O)O [Repaglinide],2.26,7.77,14.4,0.755,1.85
NCCCC(N)(C(=O)O)C(F)F (racemic) [DL-α-Difluoromethylornithine (hydrochloride hydrate)],-2.42,-3.99,10.2,2.49,2.05
CC(=O)Nc1cccc(-n2c(=O)n(C3CC3)c(=O)c3c(Nc4ccc(I)cc4F)n(C)c(=O)c(C)c32)c1 [Trametinib],9.81,0.301,6.06,2.09,6.51
CN(C/C=C/C#CC(C)(C)C)Cc1cccc2ccccc12 [Terbinafine (hydrochloride)],7.35,0.627,1.02,-1.41,-4.42
C/C(=C\c1csc(C)n1)[C@@H]1C[C@@H]2O[C@]2(C)CCC[C@H](C)[C@H](O)[C@@H](C)C(=O)C(C)(C)[C@@H](O)CC(=O)N1 [Ixabepilone],0.28,-3.45,16.6,5.42,-1.72
O=C(Nc1c(Cl)cncc1Cl)c1ccc(OC(F)F)c(OCC2CC2)c1 [Roflumilast],18.7,-2.74,-14.9,-8.84,-5.57
COc1ccc(Cl)cc1C(=O)NCCc1ccc(S(=O)(=O)NC(=O)NC2CCCCC2)cc1 [Glyburide (potassium salt)],9.95,5.16,10.9,-3.8,7.83
Nc1nc(Cl)nc2c1ncn2[C@@H]1O[C@H](CO)[C@@H](O)[C@@H]1F [Clofarabine],-0.183,-0.201,0.725,2.7,1.77
CON(C)Cc1ccc(O)c2c1C[C@H]1C[C@H]3[C@H](N(C)C)C(=O)C(C(N)=O)=C(O)[C@@]3(O)C(=O)C1=C2O,-1.28,-2.07,7.53,4.95,0.0321
